Assay [1] in a line: NCI Yeast Anticancer Drug Screen. Data for the rad50 strain (AID 155).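 Note: 0% = growth of vehicle-only cultures of the same strain.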 As to conditions: S. cerevisiae rad50 strain growth inhibition, hits give high values. The method in brief: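 Compounds were tested on a yeast strain with an engineered DNA damage repair alteration; the reported value is growth inhibition normalised to vehicle treatment.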
Assay [2] is described as follows: NCI Yeast Anticancer Drug Screen. Data for the mec2-1 strain (AID 157). As to conditions: S. cerevisiae mec2-1 strain, hits give high values. The essentials: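 Readout is yeast growth inhibition, normalised to vehicle-treated controls, in the mec2-1 strain exposed to compound.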
A short description of assay [3]: NCI Yeast Anticancer Drug Screen. Data for the sgs1 mgt1 strain (AID 161).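 Note: 0% = growth of cultures given vehicle only.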 The note with it: S. cerevisiae sgs1 mgt1 strain, hits give high values. The method in brief:
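Growth of a repair-deficient yeast mutant was monitored after compound treatment and expressed as inhibition relative to vehicle-treated cultures.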

Assay [4] can be described thus: NCI Yeast Anticancer Drug Screen. Data for the cln2 rad14 strain (AID 165).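 Note: 0% = growth equal to vehicle treated cultures.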 The note with it: S. cerevisiae cln2 rad14 strain, hits give high values. The essentials: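 Relative to vehicle controls, growth inhibition of compound-treated cln2 rad14 yeast was recorded.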
A short description of assay [5]: NCI Yeast Anticancer Drug Screen. Data for the bub3 strain (AID 167). As to conditions: S. cerevisiae bub3 mutant strain, hits give high values. The method in brief: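 Growth of a checkpoint-deficient yeast mutant is measured after compound exposure. Values represent inhibition relative to vehicle.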
Assay [6] is described as follows: NCI Yeast Anticancer Drug Screen. Data for the mlh1 rad18 strain (AID 175). The note with it: S. cerevisiae mlh1 rad18 strain growth inhibition, hits give high values. The method in brief: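 Test agents were incubated with a yeast strain of defined genotype (DNA damage repair defect). Inhibition of growth was derived by comparison with vehicle-exposed cultures.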

[7] abbreviates: at 5.0 µM (retest, dose inferred, filed as 0.5).
Setting [8] is: at 50.0 µM (retest, dose inferred, filed as 5.0).

Compounds without any hit were thinned out: in the full panel of roughly 79,000, 15% have a hit. Values without a mark were called inactive. Active and inactive are the calls of the source. Cut-off read from the data, not from the text of the source: active = growth inhibition above about 70%; inactive = the rest.

`c1ccc(CSc2nnc3c4ccccc4c4ccccc4c3n2)cc1`: the growth inhibition in assay [1] (setting [7]) is -4%; in assay [1] (setting [8]) it was 5%; in assay [1] (at 50.0 µM), -22.6%; in assay [2] (setting [7]), 8%; in assay [2] (setting [8]) it was -22%; in assay [2] (at 50.0 µM), -19.7%. For the same molecule, the growth inhibition in assay [3] (setting [7]) is 5%; in assay [3] (setting [8]) it was 5%; in assay [3] (at 50.0 µM), -5.3%; in assay [4] (setting [7]), -21%; in assay [4] (setting [8]), -12%; in assay [4] (at 50.0 µM), 29.4%. Moreover, the growth inhibition is 8% in assay [5] (setting [7]); 13% in assay [5] (setting [8]); -9.25% in assay [5] (at 50.0 µM); 1% in assay [6] (setting [7]); 3% in assay [6] (setting [8]); 42% in assay [6] (at 50.0 µM).

On to `O=C(CCSCCC(=O)NNc1ccccc1)NNc1ccccc1`, for which the growth inhibition in assay [1] (setting [7]) was 4%; in assay [1] (setting [8]), 32%; in assay [1] (at 50.0 µM), 24.4%; in assay [2] (setting [7]), -1%; in assay [2] (setting [8]), 28%; in assay [2] (at 50.0 µM) it was 3.5%. Moreover, the growth inhibition is 4% in assay [3] (setting [7]); 37% in assay [3] (setting [8]); 20.4% in assay [3] (at 50.0 µM); 6% in assay [4] (setting [7]); 23% in assay [4] (setting [8]); 23.4% in assay [4] (at 50.0 µM). For the same molecule, the growth inhibition in assay [5] (setting [7]) was 7%; in assay [5] (setting [8]), 44%; in assay [5] (at 50.0 µM) it was -14.7%; in assay [6] (setting [7]) it was 15%; in assay [6] (setting [8]), 58%; in assay [6] (at 50.0 µM) it was 35.9%.

`N=C(/C(=C/c1ccccc1)c1ccccc1)c1ccccc1`: the growth inhibition in assay [1] (setting [7]) is 5%; in assay [1] (setting [8]), 78% (active); in assay [1] (at 50.0 µM), 97.6% (active); in assay [2] (setting [7]) it was 8%; in assay [2] (setting [8]), 76% (active); in assay [2] (at 50.0 µM), 98.8% (active). In addition, the growth inhibition in assay [3] (setting [7]) was 6%; in assay [3] (setting [8]) it was 98% (active); in assay [3] (at 50.0 µM), 98.5% (active); in assay [4] (setting [7]), -4%; in assay [4] (setting [8]), 97% (active); in assay [4] (at 50.0 µM), 97.8% (active). The growth inhibition in assay [5] (setting [7]) was 25%; in assay [5] (setting [8]) it was 98% (active); in assay [5] (at 50.0 µM) it was 98.7% (active); in assay [6] (setting [7]), 5%; in assay [6] (setting [8]), 98% (active); in assay [6] (at 50.0 µM), 97.9% (active).

Take `O=C(/C=C/c1cccc(Cl)c1)c1ccccc1`: the growth inhibition in assay [1] (setting [7]) is 16%; in assay [1] (setting [8]), 98% (active); in assay [1] (at 50.0 µM), 95.7% (active); in assay [2] (setting [7]), -9%; in assay [2] (setting [8]), 99% (active); in assay [2] (at 50.0 µM), 95.5% (active). Besides, the growth inhibition in assay [3] (setting [7]) is 7%; in assay [3] (setting [8]), 99% (active); in assay [3] (at 50.0 µM), 98% (active); in assay [4] (setting [7]), 5%; in assay [4] (setting [8]), 52%; in assay [4] (at 50.0 µM), 12.9%. Moreover, the growth inhibition is -30% in assay [5] (setting [7]); 98% (active) in assay [5] (setting [8]); 95.2% (active) in assay [5] (at 50.0 µM); 10% in assay [6] (setting [7]); 96% (active) in assay [6] (setting [8]); 99.4% (active) in assay [6] (at 50.0 µM).

`O=C1N[C@H]2[C@H](CS[C@H]2CCCCC(=O)N(CCP(c2ccccc2)c2ccccc2)CCP(c2ccccc2)c2ccccc2)N1`: the growth inhibition in assay [1] (setting [7]) is 2%; in assay [1] (setting [8]), 41%; in assay [1] (at 50.0 µM) it was 59.4%; in assay [2] (setting [7]), 1%; in assay [2] (setting [8]), 27%; in assay [2] (at 50.0 µM), 16.4%. Also, the growth inhibition in assay [3] (setting [7]) was 11%; in assay [3] (setting [8]) it was 47%; in assay [3] (at 50.0 µM), -5.85%; in assay [4] (setting [7]) it was 9%; in assay [4] (setting [8]) it was 23%; in assay [4] (at 50.0 µM) it was -18.8%. Besides, the growth inhibition in assay [5] (setting [7]) is 16%; in assay [5] (setting [8]) it was 34%; in assay [5] (at 50.0 µM) it was 7.8%; in assay [6] (setting [7]), -15%; in assay [6] (setting [8]) it was 8%; in assay [6] (at 50.0 µM), -26.7%.

In the case of `CC1=C(/C=C/C(C)=N/NC(N)=S)C(C)(C)CCC1`, the growth inhibition in assay [1] (setting [7]) was 24%; in assay [1] (setting [8]), 87% (active); in assay [1] (at 50.0 µM) it was 84.5% (active); in assay [2] (setting [7]) it was 5%; in assay [2] (setting [8]), 88% (active); in assay [2] (at 50.0 µM) it was 80.5% (active). For the same molecule, the growth inhibition in assay [3] (setting [7]) is 22%; in assay [3] (setting [8]), 88% (active); in assay [3] (at 50.0 µM), 65.8%; in assay [4] (setting [7]), 15%; in assay [4] (setting [8]), 85% (active); in assay [4] (at 50.0 µM), 76.9% (active). In addition, the growth inhibition was 16% in assay [5] (setting [7]); 86% (active) in assay [5] (setting [8]); 80.1% (active) in assay [5] (at 50.0 µM); 6% in assay [6] (setting [7]); 89% (active) in assay [6] (setting [8]); 85% (active) in assay [6] (at 50.0 µM).

The record behind these values is PubChem BioAssay (NCI).
